Screening results from PubChem BioAssay.
A selection: hits, their analogues and other compounds. The true share with any hit is near 3.2%.
NTR1 agonist: agonists of human neurotensin receptor NTR1 | NTR1-U2OS beta-arrestin-GFP spot imaging, agonist mode | activation, % at 20 µM | hit rate 0.17% among 330,000 | AID 493036;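 active = activation at or above 40% of the spot to cytoplasm intensity ratio, with at least 20 cells analyzed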;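 also: 0% = DMSO without peptide and 100% = 100 nM NTR1 peptide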
Target sequence (P30989 whole entry, looked up): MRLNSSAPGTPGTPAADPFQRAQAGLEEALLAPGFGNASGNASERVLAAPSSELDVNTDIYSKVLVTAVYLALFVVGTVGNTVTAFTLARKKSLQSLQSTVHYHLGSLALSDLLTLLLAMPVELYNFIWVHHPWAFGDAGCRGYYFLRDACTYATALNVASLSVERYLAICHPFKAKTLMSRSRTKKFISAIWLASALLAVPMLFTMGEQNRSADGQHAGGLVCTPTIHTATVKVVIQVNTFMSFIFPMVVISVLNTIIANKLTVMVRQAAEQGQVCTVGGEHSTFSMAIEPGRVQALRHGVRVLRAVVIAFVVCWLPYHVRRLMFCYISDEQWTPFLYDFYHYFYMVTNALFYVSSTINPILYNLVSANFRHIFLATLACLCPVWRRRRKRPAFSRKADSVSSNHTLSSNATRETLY
A3G deaminase: APOBEC3G (human) deaminase inhibition | Q9HC16 | recombinant A3G, ssDNA deamination FAM/TAMRA fluorescence | inhibition, % at 20 µM | hit rate 0.28% among 330,000;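 active = inhibition of at least 40% at 20 µM, with no more than 30% in the related APOBEC3A deaminase screen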;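 also: plate controls were DMSO wells with A3G for no effect and wells lacking A3G enzyme for full effect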
A3A deaminase: blocks human APOBEC3A ssDNA deamination | P31941 | recombinant A3A, FAM/TAMRA ssDNA deamination fluorescence | inhibition, % at 20 µM | hit rate 0.41% among 330,000;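 active = at least 40% inhibition at 20 µM here, with at most 30% in a related deaminase screen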;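 also: plate controls were A3A with DMSO for no effect and wells lacking A3A enzyme for full effect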
Target sequence (P31941 whole entry, looked up): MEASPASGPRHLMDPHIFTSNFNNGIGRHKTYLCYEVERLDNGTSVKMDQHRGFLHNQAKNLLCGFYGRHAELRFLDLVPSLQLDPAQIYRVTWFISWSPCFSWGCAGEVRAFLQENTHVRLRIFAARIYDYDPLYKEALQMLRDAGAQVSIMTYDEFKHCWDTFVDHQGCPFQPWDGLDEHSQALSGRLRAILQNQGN
AHR act: human AHR activation. activation, % at 5 µM. AHR-responsive luciferase reporter cells, luminescence. hit rate 2.5% among 320,000. AID 2796. P35869; in the data active = activation above about 47%;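 also: 0% = vehicle wells and 100% = reference agonist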
* marks the source's active call; other numbers are inactive results; . = no result shown.

SMILES | NTR1 agonist | A3G deaminase | A3A deaminase | AHR act
COc1ccc(C)cc1NC(=O)C(OC(=O)CNC(=O)c1cccc(F)c1)c1ccccc1 (stereo not drawn) | -0.8 | -4.3 | -3.5 | 72.0*
Cc1ccc(O)c(NC(=S)NC(=O)c2ccccc2Cl)c1 | -0.1 | -8.2 | -1.7 | 59.6*
CC1=NN(C(N)=S)C(=O)C1N=Nc1ccc(Cl)cc1 (stereo not drawn) | -0.3 | -6.2 | -8.4 | .
Cc1ccc(C(=O)NC(=S)NCC2CCCO2)cc1[N+](=O)[O-] (stereo not drawn) | 0.1 | -3.4 | 2.9 | 10.0
CC(=O)c1cnc2cc(-c3ccc(Cl)cc3)nn2c1C | 1.9 | -8.1 | -1.6 | 71.1*
C=CCNC(=O)c1ccc(NC(=O)CC2SC(N3CCCC3)=NC2=O)cc1 (stereo not drawn) | -0.3 | -1.6 | -0.7 | 2.3
CC(C)(C)c1ccc(-c2nnc(NC(=O)c3ccccc3)s2)cc1 | 5.6 | -5.8 | -3.6 | 3.1
CCc1nc(Nc2ccccc2)c2oc3ccccc3c2n1 | 0.9 | 0.3 | 2.9 | 22.3
CC1=NN(C(N)=S)C(=O)C1N=Nc1cccc2ccccc12 (stereo not drawn) | . | . | . | 92.7*
O=C(Nc1ccc(N2CCOCC2)cc1)c1ccc(Cl)nc1 | -0.5 | -0.9 | 1.9 | 73.1*
O=C(CSc1nnc(-c2c[nH]c3ccccc23)o1)NCC1CCCO1 (stereo not drawn) | 0.2 | -8.6 | 1.0 | 9.1
Cc1cc(NC(=O)CSc2nnc(C3CC3)n2-c2ccccc2)no1 | 0.2 | 6.0 | 3.9 | 48.1*
COCCNC(=O)CSc1nnc(NC(=O)C2CC(=O)N(c3ccccc3OC)C2)s1 (stereo not drawn) | 1.1 | -0.8 | -0.7 | -0.6
Cc1cc2cc(CNC(=O)NC3CCCCC3)ccc2[nH]1 | -0.5 | -8.8 | -4.3 | 56.8*
CCn1c(=N)n(CC(=O)c2ccc(Br)s2)c2ccccc21 | 2.8 | 0.7 | -10.5 | 47.6*
CCN(CC)c1ccc(CNCc2cccs2)cc1 | 2.6 | -6.5 | -1.0 | 7.7
Cc1ccc(C(=O)NNC(=O)c2ccncc2)cc1[N+](=O)[O-] | -1.1 | -8.7 | -5.4 | 0.5
Fc1ccc(Nc2ncnc3sc4c(c23)CCC4)cc1F | 5.9 | -6.4 | 0.3 | 48.5*
CC(C)c1ccc(NC(=O)c2cc(Br)ccc2Br)cc1 | 5.0 | -8.1 | -0.7 | 28.5
Cc1cc(Br)ccc1NC(=O)c1ccc(-n2cncn2)c([N+](=O)[O-])c1 | 1.8 | -0.4 | 2.1 | 66.0*
O=C(Nc1ccccc1)c1cc([N+](=O)[O-])ccc1NC1CCCCC1 | 8.4 | -6.0 | 5.4 | 51.7*
Cc1cnc(C(=O)Nc2cccc(-c3nnc4n3CCCCC4)c2)cn1 | -2.8 | -2.8 | -2.4 | 13.6
[O-]/C(=C(\C(=S)Nc1ccccc1F)[n+]1ccccc1)c1ccc(-c2ccccc2)cc1 | 2.2 | -6.7 | -1.7 | 60.5*
Cc1c(C(=O)Nc2ccc3c(c2)OCO3)oc2ccccc12 | 1.8 | -12.7 | -0.3 | 76.2*
O=C(Nc1ccccc1C(=O)Nc1ccccc1C(=O)O)c1ccccc1 | -0.1 | 13.8 | 2.3 | 2.6
SMILES | NTR1 agonist | A3G deaminase | A3A deaminase | AHR act
CCC(/C=C1\Sc2ccc(OC)cc2N1CC)=C\c1sc2ccc(OC)cc2[n+]1CCCS(=O)(=O)[O-] | 5.2 | -2.5 | 2.3 | 0.5
COc1ccc(Cl)cc1NC(=O)c1[nH]c(C)c(C(C)=O)c1C | -0.8 | -11.4 | -2.1 | 67.6*
Cc1nn(-c2ccccc2)c(C)c1NC(=O)COC(=O)c1ccccc1 | 0.0 | -3.1 | 19.7 | -2.3
N#CCn1c2ccccc2c2nc3ccccc3nc21 | 5.3 | -1.7 | 1.5 | 46.7
O=C(/C=C/c1ccc([N+](=O)[O-])cc1)N1CCN(S(=O)(=O)c2cccs2)CC1 | 1.8 | -3.2 | 3.8 | 3.2
O=C(Nc1ccc(N2CCN(Cc3ccccc3F)CC2)cc1)c1ccc([N+](=O)[O-])o1 | 42.3* | 3.0 | 3.2 | -4.0
O=C(CNC(=O)c1ccc(Br)o1)NCc1ccc(F)cc1 | 0.6 | 0.8 | 4.8 | 2.1
CCCc1nc(NCCO)c(C#N)c2c1CCCC2 | 6.5 | -7.2 | -1.8 | 5.1
COc1cc(NCCC(=O)c2cccs2)c(OC)cc1Cl | 1.2 | 3.7 | 2.5 | 51.1*
CCn1cc(C2=NC(CC(C)C)CO2)c2ccccc21 (stereo not drawn) | 4.5 | -1.5 | 1.4 | 66.7*
COc1ccccc1C1=Nn2c(COc3ccccc3)nnc2SC1 | 4.6 | 51.4* | -3.0 | 15.0
Clc1ccc(-c2cn3c(n2)-c2ccccc2C3)cc1Cl | 4.2 | -5.5 | 0.3 | 61.7*
Cc1cccc(N2Cc3ccc(Br)cc3C2)c1 | 1.2 | -0.2 | -6.6 | 48.0*
COc1ccccc1-c1noc(-c2ccccc2C(=O)Nc2ccccc2)n1 | -0.5 | -6.6 | -0.7 | 47.1*
NC(N)=NN=C1c2ccccc2-c2ccccc21 | -1.0 | -4.2 | 1.3 | 40.6
COc1ccc(S(=O)(=O)N2CCN(C(=O)c3cc(-c4ccc(C)cc4)n[nH]3)CC2)cc1 | 4.8 | -0.2 | 3.3 | 2.2
FC(F)(F)c1nc(SCc2ccccc2)n[nH]1 | 0.2 | -6.5 | -3.9 | -1.1
O=C(CCc1c[nH]c2ccccc12)N/N=C/c1ccc2c(c1)OCO2 | 2.0 | 11.0 | -5.1 | 53.1*
COc1ccc(OCC(=O)N/N=C(\C)c2ccc(-n3ccnc3)cc2)cc1 | 1.5 | 0.6 | -1.0 | 55.1*
COc1ccc(NC(=O)Nc2ccc3c(c2)OCO3)c(C)c1 | 0.6 | -5.3 | -4.3 | 67.2*
COc1cccc(-c2nn(-c3ccccc3)cc2CN(C)C(C)c2ccon2)c1 (stereo not drawn) | 2.8 | -2.0 | 0.4 | 67.8*
COc1cc(C2=NC(CO)(CO)CO2)cc(OC)c1OC | -0.2 | -3.4 | -4.3 | -0.2
C/C(=N/NC(=O)c1ccco1)c1cccc(NC(=O)c2ccc(C)o2)c1 | -0.5 | -4.1 | -3.0 | 9.1
O=C1/C(=C/c2c[nH]c3ccccc23)CCC/C1=C\c1c[nH]c2ccccc12 | 4.0 | -4.2 | -1.8 | 64.8*
O=S(=O)(Nc1cccc2cccnc12)c1ccccc1 | 10.5 | -5.3 | -3.0 | -2.5
COc1ccc(/C=N/Nc2nc(-c3cccnc3)nc3ccccc23)c(OC)c1 | 10.4 | -3.4 | -2.9 | 50.6*
Cc1sc2nc(-c3ccccn3)[nH]c(=O)c2c1-c1ccccc1 | 8.5 | 13.7 | -1.6 | 25.1
CCN(CC(=O)Nc1ccc(S(=O)(=O)N2CCCCC2)cc1)Cc1ccccc1 | 0.2 | -4.3 | 0.0 | 0.4
